This is a sample that favours compounds with a hit; in the whole collection about 1.8% have one here.
pCIP destab – lowers stability of the mouse p/CIP coactivator protein | Q05BA5 | F442A p/CIP-EGFP cells, EGFP fluorescence, 16 h | decrease of EGFP signal, % at 10 µM | 0.01% of 290,000 active | AID 1984;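 active = EGFP signal decrease of at least 30% at 10 µM or well 3 SD below plate mean, unless failing retest; inactive = the rest, including hits failing retest or dose response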
UBC9 SUMO inh – inhibitors of human SUMOylation (UBC9); HTRF SUMOylation assay, SAE1/SAE2 + UBC9, in vitro; 0.36% of 290,000 active; AID 2006; inhibition, % at 35 µM; in the data active = inhibition above about 50%, passing the limit was not always enough
Target sequence (P63279 whole entry, looked up): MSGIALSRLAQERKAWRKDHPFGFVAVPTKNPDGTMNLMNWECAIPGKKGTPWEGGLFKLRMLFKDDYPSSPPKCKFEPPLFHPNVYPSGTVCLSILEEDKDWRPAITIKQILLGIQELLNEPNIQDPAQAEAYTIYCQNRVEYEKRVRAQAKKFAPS
NadD inh – NadD (S. aureus) enzyme inhibition. purified NadD enzyme, colorimetric absorbance read-out. inhibition, % at 20 µM. 0.78% of 360,000 active; in the data active = inhibition above about 26%
PHOSPHO1 inh – inhibitors of human PHOSPHO1 phosphatase; inhibition, % at 13.3 µM; 1.1% of 290,000 active; recombinant PHOSPHO1, absorbance phosphatase assay; AID 1565; in the data active = inhibition above about 60%
Target sequence (Q8TCT1 whole entry, looked up): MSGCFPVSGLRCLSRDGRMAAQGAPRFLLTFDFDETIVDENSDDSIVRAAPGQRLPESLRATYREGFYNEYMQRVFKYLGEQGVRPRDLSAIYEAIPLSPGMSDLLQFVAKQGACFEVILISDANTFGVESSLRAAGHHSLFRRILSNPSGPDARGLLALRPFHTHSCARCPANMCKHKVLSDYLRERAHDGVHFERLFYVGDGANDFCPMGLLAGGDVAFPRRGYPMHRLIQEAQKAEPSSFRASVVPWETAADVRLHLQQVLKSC
Large screens that a line does not name were inactive.

N#CC1=C(N)C(C#N)(C#N)[C@H](c2ccoc2)[C@H]2CN(Cc3ccccc3)CC=C12	UBC9 SUMO inh 62
NS(=O)(=O)c1cc(C(=O)NC2CCSc3ccccc32)ccc1Cl (centres undefined)	UBC9 SUMO inh 73.3
O=C1c2ccccc2C(=O)N1CCSc1n[nH]c(=S)s1	PHOSPHO1 inh 99
O=C(N=Nc1c(O)[nH]c2ccc(Br)cc12)c1cc(-c2cccs2)nc2ccccc12	NadD inh 44
COc1ccc(Oc2c(C)oc3c(CN4CCOCC4)c(O)ccc3c2=O)cc1	PHOSPHO1 inh 60.1
Cc1cc(Br)cn2c(Cc3ccsc3)c(C3CCCCC3)nc12	none (no result: pCIP destab, UBC9 SUMO inh, PHOSPHO1 inh)
CCn1c(C(c2ccccc2)c2ccccc2)n[nH]c1=S	PHOSPHO1 inh 99.8
Cc1csc2nc(CSc3nc4ccccc4o3)cn12	PHOSPHO1 inh 61.2
CCCC(C)(C)C(=O)N1CCC1(C)C(=O)Nc1ccc2c(c1)OCCO2 (centres undefined)	none (no result: pCIP destab, UBC9 SUMO inh, PHOSPHO1 inh)
O=C(N/N=C/c1cc(Cl)cc([N+](=O)[O-])c1O)c1cc(-c2ccccn2)nc2ccccc12	UBC9 SUMO inh 87, NadD inh 32
CCOc1ccc(C(C)=O)cc1CSc1nnc(-c2ccoc2C)n1N	PHOSPHO1 inh 75
CCOc1ccc(N2CSC3=C(C#N)C(c4ccco4)CC(=O)N3C2)cc1 (centres undefined)	PHOSPHO1 inh 94
C=CCn1c(COc2ccc(Cl)cc2)nnc1SCc1ccc(C#N)cc1	PHOSPHO1 inh 88
CCCCNC(=O)C1(C)CCN1C(=O)c1cc(F)ccc1C (centres undefined)	none (no result: pCIP destab, UBC9 SUMO inh, PHOSPHO1 inh)
O=C1CC(c2ccc(O)c(O)c2)Oc2c1ccc(O)c2O (centres undefined)	UBC9 SUMO inh 73
Cn1cc(S(=O)(=O)N2CCOCC2)cc1C(=O)NCc1ccccc1Cl	none
CCn1c(-c2ccc(OC)c(OC)c2)n[nH]c1=S	none
CCOc1cccc(CNCc2ccncc2)c1	PHOSPHO1 inh 62
Cc1cc(/C=C(/C#N)c2nc3ccccc3[nH]2)c(C)n1-c1cccc([N+](=O)[O-])c1	NadD inh 41
COc1cccc(C(C[N+](=O)[O-])c2c(C)[nH]n(-c3ccccc3)c2=O)c1 (centres undefined)	UBC9 SUMO inh 96.7
CCOC(=O)c1c(NC(=O)C2CCCCC2)sc2c1CCN(C(C)C)C2	none
CCOC(=O)CC1(NC(=O)C2CCC(=O)N(Cc3ccccc3OC)C2)CCCCC1 (centres undefined)	PHOSPHO1 inh 66
COc1ccccc1C(=O)N=Nc1c(O)[nH]c2ccc([N+](=O)[O-])cc12	NadD inh 32
Fc1ccc(NC(=S)N2CCCc3ccccc32)cc1	PHOSPHO1 inh 95
Cc1cn([C@H]2C[C@H](O)[C@@H](CNC(=O)c3ccccn3)O2)c(=O)[nH]c1=O	none (no result: pCIP destab, UBC9 SUMO inh, PHOSPHO1 inh)
O=C(N=Nc1c(O)[nH]c2ccc(Br)cc12)c1ccco1	none (no result: pCIP destab, UBC9 SUMO inh, PHOSPHO1 inh)
CCOC(=O)c1c(OCC)[nH]c2c1cc(O)c1ccccc12	PHOSPHO1 inh 67.3
O=C(Cn1cc(COc2ccc(Cl)c(Cl)c2)nn1)NS(=O)(=O)c1ccccc1OC(F)(F)F	none (no result: pCIP destab, UBC9 SUMO inh, PHOSPHO1 inh)
CCCOc1ccc(-c2nn(-c3ccccc3)cc2/C=C2\SC(N)=NC2=O)cc1	none
Cc1ccc(/C=N/n2c(-c3ccncc3)n[nH]c2=S)cc1	PHOSPHO1 inh 91
C=CCn1c(-c2cccc(Cl)c2)n[nH]c1=S	PHOSPHO1 inh 98
COc1cc2c3c(cccc3c1)C(=O)N(CCN1CCCC1)C2=O	none (no result: pCIP destab, UBC9 SUMO inh, PHOSPHO1 inh)
Oc1ccc(C(c2nnnn2C2CCCC2)N2CCc3ccccc3C2)cc1 (centres undefined)	PHOSPHO1 inh 84.4
CN1CCN(c2nc(NCc3ccco3)nc(N)c2[N+](=O)[O-])CC1	PHOSPHO1 inh 60
CC(=O)c1ccc(NC(=O)COC(=O)c2ccccc2Sc2ccccc2C#N)cc1	none
CCCCN1C(=O)CC2CCOC21C (centres undefined)	none (no result: pCIP destab, UBC9 SUMO inh, PHOSPHO1 inh)
CCc1nc2ccc(C(=O)N3CCN(c4ccccc4)CC3)cn2c1N(C)CCC(C)C	none (no result: pCIP destab, UBC9 SUMO inh, PHOSPHO1 inh)
CCn1cc(CN2CCc3c([nH]c4ccccc34)C2c2cccc(OC)c2)c(C)n1 (centres undefined)	none
O=C(NNC(=S)NCc1ccco1)c1ccc(Cl)s1	PHOSPHO1 inh 103
CCCCNC(=O)C(=O)Nc1ccc2c(c1)N(S(=O)(=O)c1cccs1)CCC2	none (no result: pCIP destab, UBC9 SUMO inh, PHOSPHO1 inh)
CCCCCCC(=O)Nc1nc(C)c(-c2csc(Nc3ccc(Cl)cc3)n2)s1	PHOSPHO1 inh 71.9
Cc1[nH]n(-c2ccccc2)c(=O)c1C(c1cccc([N+](=O)[O-])c1O)c1c(C)[nH]n(-c2ccccc2)c1=O	UBC9 SUMO inh 62.4
CCOc1ccc(-c2nn(-c3ccccc3)cc2/C=C2\SC(=S)N(Cc3ccco3)C2=O)cc1	none
CCOC(=O)N1CCN(C(=O)Nc2sc3nc4n(c(=O)c3c2C)CCC(C)CC4)CC1 (centres undefined)	PHOSPHO1 inh 74
COc1ccc(C(=O)Nc2ccccc2C(=O)Nc2ccncc2)cc1	PHOSPHO1 inh 63
COc1ccc(NC(=O)c2cn(-c3ccccc3)nc2-c2ccncc2)cc1	none
COc1ccc2cc(-c3ccccc3F)ncc2c1	none (no result: pCIP destab, UBC9 SUMO inh, PHOSPHO1 inh)
O=[N+]([O-])c1ccc(Nc2ccccc2)c2nonc12	none
S=c1[nH]nc(-c2ccncc2)n1/N=C/c1cn(-c2ccccc2)nc1-c1ccccc1	PHOSPHO1 inh 90
CC(=O)NC(Cc1ccccc1)C(=O)OCC(=O)c1ccc(F)cc1 (centres undefined)	none
COc1ccc(CCCNC(=O)C2Cc3c(-c4cccc(NC(C)=O)c4)ccnc3O2)cc1 (centres undefined)	none (no result: pCIP destab, UBC9 SUMO inh, PHOSPHO1 inh)
COc1ccc(/C=C/c2cc(O)cc(OC3OC(CO)C(O)C(O)C3O)c2)cc1 (centres undefined)	none (no result: pCIP destab, UBC9 SUMO inh, PHOSPHO1 inh)
O=C(COc1ccc(F)cc1Br)N1CCN(c2ncccn2)CC1	none
Cc1ccc(-c2cc3c(nn2)-c2ccccc2C3=O)cc1	none
COc1ccc(Nc2nc(-c3cccs3)cs2)cc1	none (no result: NadD inh)
CCc1nc2ccc(C(=O)NCCNC(C)=O)cn2c1N(CC)CCOC	none (no result: pCIP destab, UBC9 SUMO inh, PHOSPHO1 inh)
O=C1NC(=S)S/C1=C\c1cc2ccccc2nc1N1CCCCC1	UBC9 SUMO inh 55
CCOC(=O)CSC1=C(C#N)C(c2ccccc2F)C(C(C)=O)=C(C)N1 (centres undefined)	none
CN(C(=O)CSc1n[nH]c(N)n1)C1CCCCC1	none (no result: pCIP destab, UBC9 SUMO inh, PHOSPHO1 inh)
CC(C)C[C@H]1CNC(=S)N1C[C@H]1CCCN1C[C@H](Cc1ccc(O)cc1)N1C[C@H](Cc2ccc(O)cc2)N(CCc2ccccc2)C1=S	none (no result: pCIP destab, UBC9 SUMO inh, PHOSPHO1 inh)
CCCOc1ccc(F)cc1-c1cc(C(=O)Nc2ccc(C(C)C)cc2)[nH]n1	none (no result: pCIP destab, UBC9 SUMO inh, PHOSPHO1 inh)
CCOC(=O)C(Cc1ccc(O)cc1)NC(=O)c1cc2c(cn1)[nH]c1ccccc12 (centres undefined)	none (no result: pCIP destab, UBC9 SUMO inh, PHOSPHO1 inh)

Assay outcomes as filed in PubChem.
